Screens (PubChem BioAssay)
DAGLB inh = DAGLB lipase inhibitors, primary screen, biochemical, fluorescence, HTS; HEK293T DAGLB membrane lysate, EnzChek fluorogenic substrate; AID 504411, 2011; inhibition, % at 5.17 µM; hit rate 0.059% among 340,000; Diacylglycerol lipase-beta (Homo sapiens), Q8NCG7; in the data active = inhibition above about 34%;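 also: 0% = enzyme with vehicle and 100% = wells lacking enzyme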
HGIII-sPLA2 inh = human group III sPLA2 inhibitors, primary screen, biochemical, QFRET, BODIPY PC-A2 liposome substrate | inhibition, % at 12.2 µM | QFRET BODIPY PC-A2 liposome hydrolysis, fluorescence | Group 3 secretory phospholipase A2 (Homo sapiens), Q9NZ20 | hit rate 0.56% among 370,000;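 active = inhibition above mean plus 3 SD of compounds lying within the high and low control bounds, cut at about 19% in these data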;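 also: 0% = median of test compound wells and 100% = no enzyme DMSO wells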
Target sequence (Q9NZ20 whole entry, looked up): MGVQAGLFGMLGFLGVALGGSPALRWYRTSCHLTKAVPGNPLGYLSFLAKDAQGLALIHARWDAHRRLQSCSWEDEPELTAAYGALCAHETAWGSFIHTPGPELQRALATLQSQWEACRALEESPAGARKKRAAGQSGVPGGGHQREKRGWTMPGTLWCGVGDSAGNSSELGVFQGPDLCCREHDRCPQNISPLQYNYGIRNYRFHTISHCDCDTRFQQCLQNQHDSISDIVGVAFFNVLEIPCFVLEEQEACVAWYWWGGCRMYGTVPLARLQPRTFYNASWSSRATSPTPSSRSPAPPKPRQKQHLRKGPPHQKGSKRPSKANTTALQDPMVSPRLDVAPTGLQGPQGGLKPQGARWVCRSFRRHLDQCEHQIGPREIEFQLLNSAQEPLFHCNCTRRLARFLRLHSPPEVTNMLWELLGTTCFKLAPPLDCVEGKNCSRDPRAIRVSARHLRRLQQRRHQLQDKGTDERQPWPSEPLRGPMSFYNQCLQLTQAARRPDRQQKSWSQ
PLCb3 inh = human PLC-beta3 inhibitors, primary screen, biochemical, fluorescence; 1-phosphatidylinositol 4,5-bisphosphate phosphodiesterase beta-3 (Homo sapiens), Q01970; Purified PLC-beta3, fluorogenic substrate; inhibition, % at 12.2 µM; hit rate 0.18% among 370,000; AID 720704, 2013; in the data active = inhibition above about 11%;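 also: 0% = median of compound wells on plate and 100% = full blocker control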
PLCg1 inh = PLC-gamma1 enzyme inhibitors, primary screen, biochemical, fluorescence, purified enzyme | 1-phosphatidylinositol 4,5-bisphosphate phosphodiesterase gamma-1 (Homo sapiens), P19174 | fluorogenic substrate | inhibition, % at 12.2 µM | hit rate 0.84% among 370,000; in the data active = inhibition above about 9.5%
hGIII sPLA2 conf = human group III sPLA2 inhibitors, confirmation, biochemical, QFRET, triplicate; shares compounds with HGIII-sPLA2 inh; hit rate 34% among 2,000; AID 743280, 2014; recombinant hGIII-sPLA2, BODIPY PC-A2 QFRET fluorescence; inhibition, % at 12.2 µM;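 active = mean inhibition across triplicates above the hit cutoff set in the earlier primary screen, cut at about 19% in these data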;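 also: 0% = enzyme with DMSO and 100% = DMSO wells lacking enzyme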
BODIPY interf = 535nm fluorescence optical interference, confirmation, artefact control for HGIII-sPLA2 inhibitor project, biochemical, QFRET. shares compounds with HGIII-sPLA2 inh. BODIPY FL product fluorescence interference. inhibition, % at 12.2 µM. hit rate 8.5% among 2,000;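 active = average inhibition above the solvent-only control mean plus 3 SD, cut at about 6% in these data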;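 also: 0% = DMSO with substrate plus product and 100% = DMSO with substrate alone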
An asterisk follows results filed as active; i = inactive; nt = no result shown. Shown are actives, neighbours in structure and some others; about 1.5% of the full set was active somewhere.

SMILES	DAGLB inh	HGIII-sPLA2 inh	PLCb3 inh	PLCg1 inh	hGIII sPLA2 conf	BODIPY interf
Cc1ccc(COc2ccc(/C=N/O)cc2)cc1	-6	1	-2	1	nt	nt
COc1ccc(C2Nc3ccccc3C(=O)N2c2ccc(F)cc2)cc1CSc1ccccn1 (stereo not drawn)	-7	20*	-25	-17	12	-7
CCOC(=O)CC[C@@H]1CC[C@]2(CCCN(C(=O)c3ccno3)C2)O1	nt	0	2	0	nt	nt
CC(=NNC(=O)c1ccncc1)c1ccccc1O	4	2	-3	-3	nt	nt
Cc1ccc(S(=O)(=O)NCC(C)n2cncn2)cc1C (stereo not drawn)	1	20*	-6	1	-3	1
CCN(CC)c1ccc(/C=C/c2cc(-c3ccccc3)c3ccccc3n2)cc1	-155	25*	-456	-307	-22	5
CCCn1c(SCC(=O)N2CCc3ccccc32)nnc1-c1ccco1	-5	7	3	6	nt	nt
CCOc1ccc(C2CC(c3ccc(CC)cc3)Nc3nc(N)nn32)cc1 (stereo not drawn)	6	22*	-3	4	0	-15
COc1ccc(NC(=O)N(C)[C@H]2C[C@H]3c4[nH]c5c(-c6cccc(C)c6)cccc5c4CCN3C(=O)[C@H]2[C@H](C)O)cc1	nt	-28	-95	-74	nt	nt
N#Cc1c(C(F)(F)F)cc(-c2ccco2)nc1SCc1ccccn1	-2	20*	-189	-147	6	-11
COc1cccc(NC(=O)Nc2nc3ncccn3c2-c2ccc(C(F)(F)F)cc2)c1	nt	9	i	i	nt	nt
CN1/C(=C\C(=S)Nc2ccccc2)C(C)(C)c2ccccc21	-1	14	1	0	nt	nt
CCN(CC)C(=O)CC[C@H]1CC[C@]2(CCCN(C3CCCCC3)C2)O1	nt	5	2	2	nt	nt
O=C(OCCC12CC3CC(CC(C3)C1)C2)c1ccc(NCc2cc(O)ccc2O)cc1	7	21*	-3	0	21*	13*
COc1cc(/C=N/Nc2ccc([N+](=O)[O-])cc2S(=O)(=O)N2CCOCC2)cc(OC)c1OC	0	-3	5	3	nt	nt
O=C(CCc1nc(-c2ccccc2F)no1)NCCc1cccc(F)c1	nt	13	-3	-1	nt	nt
Cc1ccc2nc(-c3ccc(CN4CCC(c5nc6ccccc6[nH]5)CC4)cc3)c(-c3ccccc3)nc2c1	nt	1	-31	-26	nt	nt
COC(=O)c1ccc(NC(=O)CCN2CCOCC2)cc1	-3	22*	-1	2	-11	-4
COc1ccc(Cl)cc1C(=O)NNC(=O)c1cccc(S(=O)(=O)N(C)C)c1	0	22*	-12	-6	-8	-6
CCc1ccc(Nc2nc(N)nc(CSc3nc4ccccc4s3)n2)cc1	-2	24*	-3	0	-3	0
CC(N)c1csc(Nc2nncc3ccccc23)n1 (stereo not drawn)	nt	23*	-45	-37	2	-8
Cc1cccc(-n2cnc(C(=O)NNC(=S)Nc3ccc(Cl)cc3)c2)n1	4	34*	-3	-4	59*	7.9*
Cc1ccc(NC(=O)NNC(=O)c2cc3ccccc3cc2O)cc1C	6	28*	-152	-104	26*	3
COc1ccc(CN2CCC(CNC(=O)NC3CCCC3)CC2)cc1	nt	1	0	3	nt	nt
CCOc1ccc2c(c1)-c1c(ssc1=S)C(C)(C)N2C(=O)CSC1=NCCS1	20	36*	-2	2	20*	-8
CCOc1ccc(NC(=O)NNC(=O)c2cc3ccccc3cc2O)cc1	3	14	-69	-38	nt	nt
CCOC(=O)c1cnn(-c2ccccc2)c1NC(=O)CN1CCCCC1	1	21*	-7	4	-1	-7
C[C@H]1c2cccc(O)c2C(O)=C2C(=O)[C@]3(O)C(O)=C(C(N)=O)C(=O)[C@@H](N(C)C)[C@@H]3[C@@H](O)[C@@H]21	2	nt	nt	nt	nt	nt
COc1ccc(S[C@]2(C(=O)N(C)C)CC(=O)N(c3ccc(Cl)cc3)[C@@H]2c2ccc(OC)cc2)cc1	nt	-11	2	4	nt	nt
Cc1cccc(Oc2cc(N)cc([N+](=O)[O-])c2)c1	2	20*	-1	2	16	-2
